Hit rate of the full screen: of about 16,000 compounds, about 5,100 (32%) were called active. Roughly 25% stayed inconclusive and do not appear here. Calls come from the whole dose curve; as a rule, active = well fitted curve in the direction sought with a large enough effect; inconclusive = small, poorly fitted or top-dose-only effect, or effect the other way; inactive = no such curve, though single readings can be large or run the other way. This is one part of the list.
% is set by controls: 0 for no effect and ±100 for the full control effect.

The target in the experiment is Cytochrome P450 3A4 (Homo sapiens) (UniProt P08684). Briefly: Cytochrome panel assay with activity outcomes. The conditions noted are these: recombinant CYP, pro-luciferin dealkylation, luminescence, p450-cyp3a4; series mostly up to 57.1 µM.
Chain of Cytochrome P450 3A4 (Homo sapiens) (P08684 whole entry, looked up): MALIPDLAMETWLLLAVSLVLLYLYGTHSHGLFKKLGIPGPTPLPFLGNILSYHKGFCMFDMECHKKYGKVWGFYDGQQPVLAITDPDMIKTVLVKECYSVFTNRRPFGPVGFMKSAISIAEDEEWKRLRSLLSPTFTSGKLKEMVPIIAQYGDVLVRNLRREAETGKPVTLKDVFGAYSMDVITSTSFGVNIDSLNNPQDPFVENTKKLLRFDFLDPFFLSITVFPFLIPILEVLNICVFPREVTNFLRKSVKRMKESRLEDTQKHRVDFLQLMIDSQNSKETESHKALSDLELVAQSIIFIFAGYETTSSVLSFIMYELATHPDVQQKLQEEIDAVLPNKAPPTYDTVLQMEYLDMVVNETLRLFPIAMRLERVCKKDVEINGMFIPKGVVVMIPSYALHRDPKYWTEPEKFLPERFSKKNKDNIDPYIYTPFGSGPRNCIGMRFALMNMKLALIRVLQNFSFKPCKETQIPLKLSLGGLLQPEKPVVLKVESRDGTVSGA
With `CN(Cc1ccco1)c1ccnc(-c2cccc(NS(C)(=O)=O)c2)n1`, the AC50 (in general, the concentration giving half of the maximal activity seen) is 6.31 µM (active).

On to `O=C(c1cccc(F)c1)N1CCC2(CCCN(Cc3nccs3)C2)CC1`, for which the AC50 was 10 µM (active).

`O=C1C(O)=C(O)C(=O)C(O)=C1O`: the activity, negative = inhibition was -16.8% [at 25.6 µM] (inactive).

Regarding `CN=C1S/C(=C\c2ccc(Sc3ccc(Cl)cc3)o2)C(=O)N1C`, the AC50 result was “inactive”.

Take `O=C(CCCn1c(=S)[nH]c2cc3c(cc2c1=O)OCO3)N1CCN(c2ncccn2)CC1`: the AC50 is 2 µM (active).

With `CCOC(=O)c1oc2ccccc2c1NC(=O)c1cc(OC)cc(OC)c1`, the concentration at half-maximal activity (AC50) is 7.94 µM (active).

Regarding `Cc1ccc(-c2ccc(CCC(=O)O)o2)cc1`, the AC50 result is “inactive”.

In the case of `O=C(Cc1cccs1)N1CCC(c2nc3c(nnn3Cc3ccccc3Cl)c(=O)[nH]2)CC1`, the AC50 was 3.16 µM (active).

For the compound `Nc1ccc(N2CCN(C(=O)c3ccco3)CC2)cc1`, the AC50 result is “inactive”.

For the compound `Cc1cccc(C(=O)Nc2nnc(-c3ccc(C(C)(C)C)cc3)s2)c1`, the AC50 result is “inactive”.

On to `COc1cccc(-c2nccc(NCc3cccc(C)c3)n2)c1`, for which the AC50 is 3.98 µM (active).

On to `CN(C)C(CNC(=O)NC1CCCCC1)c1cccnc1` (configuration not stated), for which the AC50 was 15.8 µM (active).

Consider `O=C(O)c1cccc(SSc2cccc(C(=O)O)c2)c1`, for which the activity, negative = inhibition was -11.9% [at 11.4 µM] (inactive).

Take `CS(=O)(=O)N1CCC2(CC1)CN(c1ccncc1)C2`: the AC50 result is “inactive”.

In the case of `COc1cccc(C2C3(C#N)C(N)=NC(OC)(OC)C23C#N)c1` (configuration not stated), the activity, negative = inhibition was -16.8% [at 2.29 µM] (inactive).

As to `CCCN1CCN(CCCNC(=O)Cn2nc(-c3ccc(C)cc3)ccc2=O)CC1`, the AC50 entry was “inactive”.

Regarding `COc1ccccc1Cn1nnc2c(=O)[nH]c(C3CCN(C(=O)c4ccc(C)cc4)CC3)nc21`, the AC50 is 1.58 µM (active).

In the case of `c1ccc(CNc2ncnc3ccc(-c4cccnc4)cc23)cc1`, the AC50 is 1.26 µM (active).

Turning to `COn1c(SCc2ccc(C)cc2C)nc2ccccc2c1=O`, the AC50 was 12.6 µM (active).

`CC(C)Cn1c(-c2ccc(Cl)cc2)cnc1SCC(=O)N1CCOCC1`: the activity, negative = inhibition is -5.92% [at 2.29 µM] (inactive).

With `CSc1nnnc2ccccc12`, the activity, negative = inhibition is -8.64% [at 11.4 µM] (inactive).

With `CCCCOC(=O)CSCC(=O)Nc1cc(C)on1`, the activity, negative = inhibition was -0.1% [at 11.4 µM] (inactive).

For `COc1cccc(Cn2c(=O)c(-c3cccs3)nc3cnc(N4CCNCC4)nc32)c1`, the half-maximal activity concentration (AC50) is 15.8 µM (active).

Turning to `CS(=O)(=O)N1CCC2(CCN(c3ccccc3)CC2)CC1`, the AC50 result is “inactive”.

With `NS(=O)(=O)c1nc(S(=O)(=O)O)c2[nH]cnc2n1`, the activity, negative = inhibition is -3.98% [at 11.4 µM] (inactive).

As to `c1ccc2cc(-c3csnn3)ccc2c1`, the AC50 entry was “inactive”.

`c1ccc(CCNCc2ccco2)nc1`: the activity, negative = inhibition is -15.3% [at 11.4 µM] (inactive).

In the case of `CCOC(=O)c1ccc(CNC(=O)C2CCCCC2C(=O)OCC(F)(F)F)o1` (configuration not stated), the AC50 entry was “inactive”.

`O=C(Nc1cccc(F)c1)N1CCCC2(CCN(C(=O)c3cnccn3)CC2)C1`: the AC50 is 12.6 µM (active).

On to `CC[N+](CC)(CC)CC`, for which the AC50 result was “inactive”.

For the compound `C=CCN1C(=NC(=O)CC)SC2CS(=O)(=O)CC21` (configuration not stated), the AC50 result was “inactive”.

For `COc1ccc(-c2cc(-c3cc(F)ccc3O)[nH]n2)cc1OC`, the half-maximal activity concentration (AC50) was 20 µM (active).
